# Test results published in publication PMC5540273 (PLoS ONE, 2017).
# Legend:
# Details in all cases: concentration: 1 μM, replicates: in singlicate; n = 1
# TNIK = system: TNIK
# TNK1 = system: TNK1
# TNK2 = system: TNK2
# TNNI3K = system: TNNI3K
# TRKA = system: T1, TRKA
# T1 construct: gene NTRK1
# TRKB = system: TRKB
# TRKC = system: T2, TRKC
# T2 construct: gene NTRK3
# TRPM6 = system: TRPM6
# TSSK1B = system: TSSK1B
# TSSK3 = system: TSSK3
# TTK = system: TTK
# TXK = system: TXK
# [1] = system: TYK2(JH1domain-catalytic)
# [2] = system: TYK2(JH2domain-pseudokinase)
# TYRO3 = system: TYRO3
# ULK1 = system: ULK1
# ULK2 = system: ULK2
# ULK3 = system: ULK3
# VEGFR2 = system: T3, VEGFR2
# T3 construct: gene KDR
# VPS34 = system: T4, VPS34
# T4 construct: gene PIK3C3
# 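Also: KINOMEscan kinase panel screen.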
SMILES,%Inh (TNIK),%Inh (TNK1),%Inh (TNK2),%Inh (TNNI3K),%Inh (TRKA),%Inh (TRKB),%Inh (TRKC),%Inh (TRPM6),%Inh (TSSK1B),%Inh (TSSK3),%Inh (TTK),%Inh (TXK),%Inh [1],%Inh [2],%Inh (TYRO3),%Inh (ULK1),%Inh (ULK2),%Inh (ULK3),%Inh (VEGFR2),%Inh (VPS34)
COc1cccc(-c2cc(-c3c[nH]nc3-c3ccccn3)ccn2)c1 [GW680338],71%,0%,0%,9%,38%,0%,11%,0%,0%,11%,23%,0%,12%,9%,0%,0%,0%,7%,0%,0%
Cc1ccc(-c2cc(-c3c[nH]nc3-c3ccccn3)ccn2)cc1 [GW684088],90.2%,19%,12%,0%,18%,22%,40%,0%,0%,10%,0%,0%,18%,22%,0%,0%,0%,3%,22%,0%
COc1ccc(C2=C(Nc3cccc(C(=O)O)c3)C(=O)NC2=O)cc1 [SB-390765],0%,5%,6%,0%,47%,0%,22%,0%,8%,0%,10%,21%,0%,0%,22%,16%,8%,28%,21%,33%
Cn1ccc2ncnc(Oc3ccc(NC(=O)Nc4ccccc4)cc3)c21,3%,0%,0%,0%,4%,0%,15%,0%,0%,0%,0%,1%,0%,0%,0%,0%,0%,3%,97.8%,0%
COc1cc2ncnc(Nc3ccc4nc(-c5ccccc5)[nH]c4c3)c2cc1OC.Cl [GW282450],0%,0%,9%,14%,48%,0%,0%,38%,0%,21%,30%,0%,9%,10%,0%,1%,0%,2%,27%,7%
Nc1nc(-c2nccs2)c(-c2ccnc3ccccc23)s1 [GW693542],10%,0%,24%,4%,0%,0%,23%,4%,16%,79%,14%,5%,0%,9%,18%,8%,0%,0%,0%,0%
O=c1cc(N2CCOCC2)nc2n(Cc3cccc(Cl)c3Cl)ccn12 [GSK2286295],0%,8%,12%,13%,0%,0%,0%,25%,0%,47%,0%,19%,4%,0%,0%,12%,0%,0%,0%,97%
Cl.NC(=O)c1cccc(Nc2nccc(Nc3ccc(Oc4cccc(Cl)c4)c(Cl)c3)n2)c1 [GW659008],2%,77%,29%,4%,0%,0%,0%,13%,0%,4%,29%,0%,39%,18%,10%,6%,0%,0%,0%,9%
Cn1ccc2ncnc(Oc3ccc(Nc4nc5ccccc5[nH]4)cc3)c21,0%,0%,0%,0%,0%,0%,0%,100%,0%,0%,2%,0%,0%,0%,0%,0%,0%,0%,0%,0%
